SMILES strings stand for the structures. The campaign covered roughly 300,000 compounds. About 37,000 (12%) were called active. Rule as the data show it: active = max response mostly above about 13% (no sharp cut-off); inactive = mostly below about 14%. This excerpt belongs to a sample that is enriched for actives.

This experiment is described as follows: Cycloheximide Counterscreen for Small Molecule Inhibitors of Shiga Toxin. Also: read at 38.3 µM for the half of the compounds with a filed dose; 0% is about no effect. The settings on record: cell reporter, cycloheximide protein synthesis inhibition counterscreen; active compounds read high.
`CCn1c(/C=N/NC(=O)c2ccc(OC)cc2)nc2ccccc21`: the max response was -2.39% (inactive).
Consider `N/C(=N\OC(=O)c1ccc([N+](=O)[O-])cc1)c1ccccn1`, for which the max response is 42.7% (active).
`CN(C(=O)CSc1nncc2ccccc12)C1CCCCC1`: the max response is 30.4% (active).
`O=C(c1cccs1)C1C(c2ccc(Br)cc2)NC(=S)NC1(O)C(F)(F)F` (stereo not given): the max response was 29.2% (active).
On to `CS(=O)(=O)C1=NN2C(=N)/C(=C\c3ccc(OCCOc4ccccc4)cc3)C(=O)N=C2S1`, for which the max response was 8.57% (inactive).
On to `CCOC(=O)C1CCN(S(=O)(=O)c2ccc3c(c2)N(C(C)=O)CCO3)CC1`, for which the max response was 2.65% (inactive).
As to `CN(C)/C=C(\C=[N+](C)C)c1[nH]ncc1[N+](=O)[O-]`, the max response is -6.11% (inactive).
Then `Cc1c(N=Nc2ccc(N(C)C)cc2)c(=O)n(-c2ccccc2)n1C`, with 24.4% (active); and `Cc1ccc(S(=O)(=O)N(C)C)cc1NC(=O)/C=C/c1cccs1`, with -3.65% (inactive); and `Fc1ccccc1COc1ccccc1CNCc1ccncc1`, with -2.19% (inactive).
Then `CCCCCCCCC(=O)NCCOc1ccccc1`, with -1.44% (inactive); and `CC1CCN(CCC(=O)Nc2ccccc2)CC1`, with 1.18% (inactive); and `Cc1ccc2nc(S(=O)(=O)O)[nH]c2c1`, with -7.91% (inactive).
For the compound `O=C(O)CCCCCCCCc1cn(CN2C(=O)c3ccccc3C2=O)nn1`, the max response is 1.15% (inactive).
On to `Cc1cc(S(=O)(=O)NC2CCCCC2)ccc1OCC(=O)NCc1cccnc1`, for which the max response was -2.89% (inactive).
As for `Cc1cccc(C)c1NC(=O)CSc1nc2c([nH]1)c(=O)n(C)c(=O)n2C`, the max response is -6.42% (inactive).
In the case of `Cc1ccc(NS(=O)(=O)c2c(C)[nH]c(C)c2C(=O)N2CCCCC2)c(C)c1`, the max response was 18% (inactive).
For `C/C(CCC(=O)OC[C@H]1O[C@H](C#Cc2ccccc2)C=C[C@@H]1Oc1ccc(C)cc1)=N\OC[C@@H](O)[C@H]1O[C@@H]2OC(C)(C)O[C@@H]2[C@H]1O`, the max response is 1.29% (inactive).
In the case of `O=C(NC(=S)N1CCN(Cc2ccccc2)CC1)c1ccccc1`, the max response was 10.6% (inactive).
Consider `S=C(NCCc1ccccc1)Nc1ccccc1`, for which the max response was 52.7% (active).
Then `CSc1ccccc1NC(=O)CN(C)CC(=O)Nc1cccc(Br)c1`, with 1.62% (inactive); and `O=C(NCc1ccccc1)C1=C[C@@H](C2CCCCC2)C[C@@H](OCc2ccc(CO)cc2)O1`, with -2.03% (inactive); and `O=S(=O)(Cc1cc(Cl)nc(-c2cccnc2)n1)c1ccccc1`, with -0.203% (inactive).
Take `COCCCn1c(SCC(=O)NC2CCCC2)nnc1-c1ccccc1`: the max response was -2.3% (inactive).
Regarding `COc1ccccc1CN1CCN(C(c2ccccc2)c2ccccc2)CC1`, the max response is -1.72% (inactive).
On to `Cc1ccc(NC(=S)Nc2ncccc2C)c(C)c1`, for which the max response was 42.7% (active).
As for `COc1cccc(CNC(=O)Cc2csc(Nc3nc(=S)[nH]c4ccccc34)n2)c1`, the max response was 10.3% (inactive).
As for `O=C(CC1NCCc2ccccc21)Nc1cccc(Cl)c1` (stereo not given), the max response is 30.4% (active).
Consider `Oc1c(C=Nc2cccc3nsnc23)ccc2ccccc12`, for which the max response is 16.7% (active).
Consider `O=S(=O)(NCCc1ccc(Cl)cc1)c1cccs1`, for which the max response was 7.85% (inactive).
On to `CC1=C(C(=O)OCC2CCCCC2)C(c2ccc(F)cc2)NC(=O)N1` (stereo not given), for which the max response was -1.88% (inactive).
As to `CCOC(=O)c1ccccc1N1C(=O)C2Sc3[nH]c(=O)sc3C(/C=C/c3ccccc3)C2C1=O` (stereo not given), the max response is -1.12% (inactive).
For `COC(=O)CC(=O)N1CCN(c2ccc(Cl)c(Cl)c2)CC1`, the max response was 0.736% (inactive).
Consider `CCc1nnc(NC(=O)CCC(=O)N2CCN(c3cc(C)ccc3C)CC2)s1`, for which the max response is -5.72% (inactive).
On to `Cn1cccc1C(=O)N1CCc2ccccc2C1`, for which the max response is 15.5% (active).
As for `CCOC(=O)CNC(=O)CSc1ncccc1-c1nc2ccccc2[nH]1`, the max response is 6.47% (inactive).
In the case of `CCN(CC)c1ccc2c(Nc3ccccc3)c(C=O)c(=O)oc2c1` it was 17.7% (active); in that of `Cc1ccc(NC(=O)CN(C)C(=O)COC(=O)C(C)(C)Oc2ccc(Cl)cc2)cc1`, -3.38% (inactive); in that of `Nc1nc(Nc2ccccc2)nc(NCCO)c1[N+](=O)[O-]`, 0.849% (inactive).
With `Cc1nc([N+](=O)[O-])cn1CC(=O)Nc1ccc2c(c1)OCO2`, the max response was -2.41% (inactive).
`CCCNC(=S)N1CCC(NC(=O)c2ccc(OC)cc2)CC1`: the max response was -1.83% (inactive).
In the case of `CCN(CC)CCN1C(=O)C(=O)/C(=C(/O)c2cnn(-c3ccccc3)c2C)C1c1cccs1` (stereo not given) it was 49.4% (active); in that of `COc1ccc(-c2ccnc(SCC(=O)N3CCOCC3)n2)cc1`, 2.08% (inactive); in that of `COc1ccc(OC)c(NC(=S)N2CCc3ccccc3C2)c1`, 9.77% (inactive).
In the case of `Cc1nc(SCC(=O)c2ccccc2)c([N+](=O)[O-])[nH]1`, the max response was -1.4% (inactive).
`CC(C)C[C@H]1CN=C(Nc2ccccc2)N1CC1CCCCC1`: the max response is -4.32% (inactive).
In the case of `O=C(CCc1nnc(Cc2ccc3c(c2)OCO3)o1)NCCc1ccccc1Cl` it was 4.94% (inactive); in that of `CNC(=O)C1CCN(S(=O)(=O)c2c(C)noc2/C=C/c2cccc(C)c2)CC1`, -3.52% (inactive).
Then `COc1ccc(S(=O)(=O)N(C)CC(=O)Nc2ccc3c(c2)OCCO3)cc1OC`, with 18.2% (active); and `O=C1C2C(c3ccccc3)CC=CC2C(c2ccoc2)N1Cc1ccccc1` (stereo not given), with 0.409% (inactive).
As for `Cc1c(Cl)cccc1NC(=S)NCC(O)c1ccccc1` (stereo not given), the max response was 7.6% (inactive).
`COc1ccc(C(=O)Nc2ccccc2C(=O)N/N=C/c2ccccc2OC)cc1`: the max response was 17.9% (inactive).
As to `CC(C)c1ccc2oc(=O)cc(CN3CCN(Cc4ccccc4)CC3)c2c1`, the max response is -1.81% (inactive).
Take `C[C@@H](O)[C@@H]1NC(=O)[C@H](CCCCN)NC(=O)[C@H](Cc2c[nH]c3ccccc23)NC(=O)[C@H](Cc2ccccc2)NC(=O)[C@H](Cc2ccccc2)NC(=O)[C@H](CC(N)=O)NC(=O)[C@H](CCCCN)NC(=O)[C@@H](NC(=O)[C@@H]2CCCN2)CSSC[C@@H](C(=O)N[C@@H](CCCCN)C(=O)O)NC(=O)[C@H](CO)NC(=O)[C@H](CO)NC(=O)[C@H](Cc2ccccc2)NC1=O`: the max response is -1.5% (inactive).
In the case of `O=C(COC(=O)CCC(=O)c1cccs1)NCc1ccco1`, the max response was 1.52% (inactive).
`O=Cc1c(NCCCN2CCCC2=O)c2ccccc2[nH]c1=O`: the max response was -2.01% (inactive).
On to `Oc1ccc(/C=N/NC2=NCCCCC2)c(O)c1`, for which the max response was 42% (active).
On to `COCn1c(C(O)c2ccccc2)cc2ccccc21` (stereo not given), for which the max response was 5.67% (inactive).
Take `O=C(CCC(=O)NNc1nc2ccccc2c2nc(-c3ccccc3)nn12)NCCCN1CCCC1=O`: the max response was 10.3% (inactive).
In the case of `CCCNC(=O)COc1coc(CN2CCN(Cc3ccccc3)CC2)cc1=O` it was -5.17% (inactive).
